# Test results taken from article PMC4336329 (PLoS ONE, 2015).
# Among all 310,000 compounds or so, about 14,000 (4.5%) showed an effect of 50% or more. The effect is printed as a negative number. The sample as a whole holds a higher share of strong results than the screen did.
# Target: human ether-à-go-go-related gene (hERG) potassium channel (human, UniProt Q12809)
# Assay: primary screen, population patch clamp on CHO cells stably expressing hERG; higher = less effect of the substance
# 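Further: peak tail current of the secondary pulse compared with the same well before compound.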
# human ether-à-go-go-related gene (hERG) potassium channel, sequence (Q12809 whole entry, looked up): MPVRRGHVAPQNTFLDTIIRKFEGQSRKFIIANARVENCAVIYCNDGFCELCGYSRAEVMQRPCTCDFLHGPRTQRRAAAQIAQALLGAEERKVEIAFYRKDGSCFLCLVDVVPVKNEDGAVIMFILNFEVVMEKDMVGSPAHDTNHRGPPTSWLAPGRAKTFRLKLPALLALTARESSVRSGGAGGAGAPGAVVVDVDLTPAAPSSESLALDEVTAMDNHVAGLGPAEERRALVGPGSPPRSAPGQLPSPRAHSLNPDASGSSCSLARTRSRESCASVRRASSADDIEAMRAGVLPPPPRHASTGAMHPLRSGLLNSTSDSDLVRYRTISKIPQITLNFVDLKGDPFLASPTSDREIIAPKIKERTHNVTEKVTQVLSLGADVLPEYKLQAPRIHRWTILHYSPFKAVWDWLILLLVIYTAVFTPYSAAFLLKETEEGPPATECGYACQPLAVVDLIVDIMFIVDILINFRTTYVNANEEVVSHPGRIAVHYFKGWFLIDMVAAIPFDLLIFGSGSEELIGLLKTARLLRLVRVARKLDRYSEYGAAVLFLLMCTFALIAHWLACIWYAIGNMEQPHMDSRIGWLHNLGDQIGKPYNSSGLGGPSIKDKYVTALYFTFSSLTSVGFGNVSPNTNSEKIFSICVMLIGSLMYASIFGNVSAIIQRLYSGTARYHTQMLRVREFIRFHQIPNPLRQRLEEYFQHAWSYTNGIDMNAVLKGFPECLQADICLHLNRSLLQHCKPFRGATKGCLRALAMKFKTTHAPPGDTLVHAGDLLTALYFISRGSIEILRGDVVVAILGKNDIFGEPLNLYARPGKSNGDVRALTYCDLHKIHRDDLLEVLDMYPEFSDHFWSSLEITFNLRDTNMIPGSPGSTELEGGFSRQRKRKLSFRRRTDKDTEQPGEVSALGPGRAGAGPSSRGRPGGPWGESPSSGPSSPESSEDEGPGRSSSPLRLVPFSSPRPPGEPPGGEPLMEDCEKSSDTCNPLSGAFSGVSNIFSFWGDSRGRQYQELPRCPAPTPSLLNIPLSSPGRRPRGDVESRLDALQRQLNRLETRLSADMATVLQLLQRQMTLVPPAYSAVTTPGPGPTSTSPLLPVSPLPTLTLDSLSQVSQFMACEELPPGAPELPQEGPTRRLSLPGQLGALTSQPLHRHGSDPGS
row,SMILES,"hERG current change (%, negative = inhibition) at 10uM"
1,CCN1CCN(C(=O)c2ccc(OCC(=O)Nc3ccc(F)cc3)c(OC)c2)CC1,-14.9%
2,COc1cc(Cl)ccc1OCc1cc(C(=O)NC(C)Cc2cnccn2)no1 (stereo not drawn),-53.8%
3,CCn1c(COc2ccc(C(C)C)cc2)nnc1SCC(=O)Nc1nccs1,-7.75%
4,CSc1nc(N2CCN(C)CC2)c2ccccc2n1,-49.1%
5,CCN(CC)S(=O)(=O)c1ccc2c(c1)N(CC(=O)NCCc1ccc(S(N)(=O)=O)cc1)C(=O)CO2,-1.7%
6,O=C(c1[nH]nc2c1CCc1ccccc1-2)N1CCN(Cc2ccc3c(c2)OCO3)CC1,-26.9%
7,COc1ccc(-n2c(CNCCc3ccc(C)cc3)nc3ccccc3c2=O)cc1,-32.8%
8,COc1ccc(C2/C(=C(\O)c3ccc4c(c3)OCCO4)C(=O)C(=O)N2Cc2ccco2)c(OC)c1 (stereo not drawn),-9.64%
9,Cn1c(=O)c2c(nc(Sc3ncccn3)n2Cc2ccccc2Cl)n(C)c1=O,-8.1%
10,N=c1c2c(ncn1Cc1ccco1)Oc1cc(O)ccc1C2c1ccccc1 (stereo not drawn),-74.1%
11,N#Cc1ccc(CN2CCN(CC(=O)NCCc3ccc(Cl)cc3Cl)CC2)cc1,-68.8%
12,CN(C)S(=O)(=O)c1cccc(C(=O)Nc2ccccc2N2CCCCC2)c1,5.55%
13,CCOc1cc(N2CCOCC2)c(OCC)cc1NC(=O)CN1C(=O)NC(C)(C2CC2)C1=O (stereo not drawn),26.8%
14,COc1ccc(OC)c(Nc2cc(-c3ccccc3)nc(N)n2)c1,-55.9%
15,Cc1ccc(C(=O)Nc2nc3ccc(S(C)(=O)=O)cc3s2)o1,-0.566%
16,O=C(O)/C=C\C(=O)O.OCCN1CCN(C2CCC(c3ccc(F)cc3)c3ccc(F)cc32)CC1 (stereo not drawn),-44.5%
17,N#Cc1cc2c(nc1SCC(=O)Nc1sc3c(c1C#N)CCC3)CCCC2,4.92%
18,COc1ccccc1OCCNC(=O)c1cc([N+](=O)[O-])cc([N+](=O)[O-])c1,12.2%
19,O=S(=O)(c1ccc(F)cc1)N1CCN(CC(O)COCc2cccs2)CC1 (stereo not drawn),-18.5%
20,Cc1[nH]c2c(C)cccc2c1CN1CCC(CO)(Cc2ccccc2)CC1,-62.2%
21,COc1ccc(C(O)P(=O)(OC2CCCCC2)c2ccc(N(C)C)cc2)cc1OC (stereo not drawn),-7.44%
22,Cc1cc(C(=O)N2CCN(c3ccccc3)CC2)no1,-0.965%
23,CC1CCN(CCc2nc3cc(NC(=O)C(C)C)ccc3n2C)CC1,-0.549%
24,CCOc1ccc(N(CC(=O)NC2CCCC2)C(=O)CCC(=O)Nc2nc(C)cs2)cc1,-28.8%
25,CC(=O)c1ccc(NS(=O)(=O)c2cccc(C)c2)cc1,-1.86%
26,CCNS(=O)(=O)c1ccc(NC(=S)N2CCc3ccccc32)cc1,22.9%
27,CC(C)CN(CCCNC(=O)CN1C(=O)COc2ccc(S(=O)(=O)N3CCCCCC3)cc21)CC(C)C,-52%
